The source of these data is PubChem BioAssay.

A number with no mark means an inactive call. For some of these results: Measured potencies and affinities stand elsewhere. Activity calls are given as the source filed them. Unless noted, the rule behind the calls is not given here.

Test [1] can be described thus: antimalarial activity against Dd2 strain (AID 2302;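 active = growth inhibition above 50% at the single 2 µM test dose, taken to imply half-maximal potency below 2 µM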;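 note: 0% = DMSO untreated growth and 100% = chloroquine plus artemisinin killed control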). As to conditions: P. falciparum Dd2 in RBCs, LDH growth readout, 72 h; at 2 µM; stronger effect = higher value.
A short description of test [2]: human hepatoma cell viability loss – ATP luminescence, cytotoxicity control for P. falciparum antimalarial project, primary screen (AID 2303;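 active = inhibition above 50%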;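 note: 0% = DMSO wells and 100% = digitonin-killed cells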). As to conditions: HepG2 viability, 24-48 h, at 10 µM, stronger effect = higher value.
Test [3] deals with L-lactate dehydrogenase (Plasmodium falciparum (isolate CDC / Honduras)) (UniProt Q27743). As to the kind of experiment: PfLDH activity inhibition – cell lysate, 3D7 strain, counter-screen for P. falciparum growth inhibition project (AID 2304).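 Note: 0% = vehicle and 100% = reference inhibitor.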 As to conditions: P. falciparum 3D7 crude extract, LDH APAD/NBT absorbance; at 2 µM; stronger effect = higher value. On the technique in general: Counterscreens check selectivity or assay interference.
L-lactate dehydrogenase (Plasmodium falciparum (isolate CDC / Honduras)), sequence (Q27743 whole entry, looked up): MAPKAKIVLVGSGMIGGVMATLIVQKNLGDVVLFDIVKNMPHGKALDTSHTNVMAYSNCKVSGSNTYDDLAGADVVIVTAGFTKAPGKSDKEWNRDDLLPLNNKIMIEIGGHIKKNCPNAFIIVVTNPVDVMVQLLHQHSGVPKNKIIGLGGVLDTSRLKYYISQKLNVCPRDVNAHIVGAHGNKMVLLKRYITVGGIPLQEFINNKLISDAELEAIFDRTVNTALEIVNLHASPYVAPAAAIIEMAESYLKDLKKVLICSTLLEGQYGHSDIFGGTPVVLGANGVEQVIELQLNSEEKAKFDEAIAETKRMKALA

Test [4] can be described thus: inhibition of 3D7 malaria parasite growth – strain 3D7 (AID 2306).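 Note: 0% = DMSO wells and 100% = chloroquine plus artemisinin control wells.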 As to conditions: P. falciparum 3D7 erythrocytic growth, LDH absorbance, 72 h; at 2 µM; stronger effect = higher value.
Test [5] concerns the target Calcium-dependent protein kinase 1 (Plasmodium falciparum (isolate 3D7)) (UniProt P62344). As to the kind of experiment: PfCDPK1 kinase inhibitors, biochemical, TCAMS library (AID 1159585; cut-off not given, nearly all actives have IC50 up to about 0.98 µM;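 note: inhibitors leave more ATP so luminescence rises with inhibition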). As to conditions: recombinant PfCDPK1, Kinase-Glo ATP depletion luminescence.
Test [6] addresses Plasmodium falciparum protein kinase 6 (PK6, PF3D7_1337100) (UniProt Q8IDW1). As to the kind of experiment: PfPK6 kinase inhibitors, biochemical, TCAMS library (AID 1159586). As to conditions: recombinant PfPK6, Kinase-Glo ATP depletion luminescence. On the technique in general: In Kinase-Glo more light means more ATP remaining.
The target in test [7] is Protein kinase 7 (PK7), Plasmodium falciparum 3D7 (PF3D7_0213400) (UniProt Q7YTF7). As to the kind of experiment: inhibition of Plasmodium PK7 catalytic activity – biochemical, TCAMS antimalarial set, Kinase-Glo luminescence (AID 1159587). As to conditions: recombinant PfPK7, Kinase-Glo ATP depletion luminescence.
Protein kinase 7 (PK7), Plasmodium falciparum 3D7 (PF3D7_0213400), sequence (Q7YTF7 1-343): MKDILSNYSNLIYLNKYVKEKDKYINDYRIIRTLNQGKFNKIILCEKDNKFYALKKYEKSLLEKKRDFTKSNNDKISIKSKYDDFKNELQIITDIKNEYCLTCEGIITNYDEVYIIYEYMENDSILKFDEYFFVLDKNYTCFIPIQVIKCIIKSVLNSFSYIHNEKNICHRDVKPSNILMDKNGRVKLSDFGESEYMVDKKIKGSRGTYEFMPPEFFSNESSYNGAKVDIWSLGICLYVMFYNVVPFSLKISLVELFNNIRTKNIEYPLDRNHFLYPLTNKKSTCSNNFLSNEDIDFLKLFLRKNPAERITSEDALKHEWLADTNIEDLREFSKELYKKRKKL
The target of test [8] is Calcium-dependent protein kinase 4 (Plasmodium falciparum (isolate 3D7)) (UniProt Q8IBS5). As to the kind of experiment: PfCDPK4 kinase inhibitors, biochemical, TCAMS library (AID 1159588; cut-off not given, nearly all actives have IC50 up to about 0.91 µM). As to conditions: recombinant PfCDPK4, Kinase-Glo ATP depletion luminescence.
Calcium-dependent protein kinase 4 (Plasmodium falciparum (isolate 3D7)), sequence (Q8IBS5 whole entry, looked up): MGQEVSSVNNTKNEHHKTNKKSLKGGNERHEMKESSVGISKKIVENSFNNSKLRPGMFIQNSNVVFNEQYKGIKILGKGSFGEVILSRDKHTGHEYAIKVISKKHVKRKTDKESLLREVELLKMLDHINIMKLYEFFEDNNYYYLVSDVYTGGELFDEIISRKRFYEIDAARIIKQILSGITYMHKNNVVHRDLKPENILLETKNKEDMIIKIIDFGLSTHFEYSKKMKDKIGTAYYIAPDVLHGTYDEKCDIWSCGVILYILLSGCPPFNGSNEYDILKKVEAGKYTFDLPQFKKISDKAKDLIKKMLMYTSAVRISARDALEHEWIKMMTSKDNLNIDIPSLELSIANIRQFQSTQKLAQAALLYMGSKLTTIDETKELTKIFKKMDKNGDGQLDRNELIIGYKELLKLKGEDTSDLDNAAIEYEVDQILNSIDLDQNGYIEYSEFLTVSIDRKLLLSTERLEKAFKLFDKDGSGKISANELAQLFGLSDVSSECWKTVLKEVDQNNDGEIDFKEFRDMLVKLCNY

Calcium-dependent protein kinase 1 (Plasmodium falciparum (isolate 3D7)), sequence (P62344 whole entry, looked up): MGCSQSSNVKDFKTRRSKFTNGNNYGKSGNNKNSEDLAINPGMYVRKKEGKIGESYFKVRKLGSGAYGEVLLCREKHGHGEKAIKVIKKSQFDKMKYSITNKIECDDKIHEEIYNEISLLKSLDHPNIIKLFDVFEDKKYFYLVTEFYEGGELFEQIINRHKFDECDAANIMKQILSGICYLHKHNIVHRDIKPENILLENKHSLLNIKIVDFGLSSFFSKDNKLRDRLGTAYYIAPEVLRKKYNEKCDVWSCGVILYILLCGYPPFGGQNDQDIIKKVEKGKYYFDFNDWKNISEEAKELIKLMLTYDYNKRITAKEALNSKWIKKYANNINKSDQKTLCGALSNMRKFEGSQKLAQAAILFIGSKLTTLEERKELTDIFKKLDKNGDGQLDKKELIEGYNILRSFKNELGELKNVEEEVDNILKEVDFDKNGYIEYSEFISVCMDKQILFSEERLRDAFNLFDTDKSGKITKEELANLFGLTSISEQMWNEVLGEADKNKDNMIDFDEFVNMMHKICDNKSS
Plasmodium falciparum protein kinase 6 (PK6, PF3D7_1337100), sequence (Q8IDW1 1-305): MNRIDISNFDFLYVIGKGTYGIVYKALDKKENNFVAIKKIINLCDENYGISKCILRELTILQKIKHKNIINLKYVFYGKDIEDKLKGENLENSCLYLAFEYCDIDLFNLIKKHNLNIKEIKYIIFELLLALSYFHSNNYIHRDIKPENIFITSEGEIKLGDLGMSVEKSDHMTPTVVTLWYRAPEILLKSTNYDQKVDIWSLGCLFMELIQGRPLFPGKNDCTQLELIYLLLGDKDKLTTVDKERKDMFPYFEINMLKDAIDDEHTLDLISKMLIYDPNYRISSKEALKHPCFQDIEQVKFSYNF

A word on the inhibition: it is the relative decrease from the control value, in per cent. With `COc1ccc(-c2ccc(NC(=O)c3ccc(Cl)cc3)cc2)cc1CN1CCC(O)CC1`, the results for the growth inhibition in test [1] and in test [4] were 15% and 89% (active), respectively. Also, the inhibition in test [2] was 20%; in test [3] it was 5%. Further, the outcome in test [5], in test [6], in test [7] and in test [8] was inactive.

Consider `COc1cc2nc(N3CCC(CNC(=O)c4cc5ccccc5s4)CC3)nc(N)c2cc1OC`, for which the growth inhibition in test [1] and in test [4] was 101% (active) throughout. The inhibition is 8% in test [2] and 2% in test [3]. The result in test [5], in test [6], in test [7] and in test [8] was inactive.

In the case of `Cc1ccc(Nc2nc(C)cc(N3CCN(CCc4ccccc4)CC3)n2)cc1`, the growth inhibition in test [1] was 6%; in test [4], 93% (active). Also, the inhibition in test [2] is 6%; in test [3], -9%. For the same molecule, the outcome in test [5], in test [6], in test [7] and in test [8] was inactive.

`CCN(CC)S(=O)(=O)c1ccc(Cl)c(C(=O)Nc2ccc3nc(C)sc3c2)c1`: the results for the growth inhibition in test [1] and in test [4] were 94% (active) and 96% (active), respectively. The results for the inhibition in test [2] and in test [3] were 9% and -4%, respectively. In addition, the result in test [5], in test [6], in test [7] and in test [8] was inactive.

For the molecule `CNC(=O)c1cc(NCCCNCc2ccc(Cl)c(C(F)(F)F)c2)nc2ccccc12`, the growth inhibition was 7% in test [1] and 91% (active) in test [4]. The figures for the inhibition in test [2] and in test [3] were 25% and -1%, respectively. In addition, the outcome in test [5], in test [6], in test [7] and in test [8] was inactive.

Take `FC(F)(F)c1cnc(Sc2nnc(-c3ccco3)o2)c(Cl)c1`: the growth inhibition in test [1] was 97% (active); in test [4], 98% (active). Further, the inhibition was -1% in test [2] and -4% in test [3]. The outcome in test [5], in test [6], in test [7] and in test [8] was inactive.

With `CN(C(=O)/C=C/c1c(Cl)cccc1Cl)C1CCN(CCCCCNC(=O)/C=C/c2ccc(Cl)c(Cl)c2)CC1`, the growth inhibition in test [1] is 62% (active); in test [4], 92% (active). In addition, the inhibition was 78% (active) in test [2] and 4% in test [3]. Further, the result in test [5], in test [6], in test [7] and in test [8] was inactive.

Regarding `N#Cc1cccc(C(=O)Nc2ccc(-c3nc4ccccc4[nH]3)cc2)c1`, the growth inhibition was 38% in test [1] and 91% (active) in test [4]. Also, the inhibition in test [2] was 33%; in test [3] it was -2%. The result in test [5], in test [6], in test [7] and in test [8] was inactive.

In the case of `O=C(NC1CCN(c2ccnc3cc(Cl)ccc23)C1)c1ccc(F)cc1F` (stereo not given), the growth inhibition in test [1] and in test [4] was 100% (active) throughout. For the same molecule, the inhibition in test [2] was 31%; in test [3], 2%. In addition, the result in test [5], in test [6], in test [7] and in test [8] was inactive.

On to `Cc1ccc2c(NC(=O)Nc3ccc(N(C)C)cc3)cc(C)nc2c1`, for which the values for the growth inhibition in test [1] and in test [4] were 20% and 98% (active), respectively. The values for the inhibition in test [2] and in test [3] were -6% and 0%, respectively. In addition, the outcome in test [5], in test [6], in test [7] and in test [8] was inactive.

For the molecule `O=C(Nc1ccc(Cl)cc1)N[C@H]1CCN(Cc2ccc(OCCCN3CCCCC3)cc2)C1`, the growth inhibition in test [1] was -1%; in test [4] it was 103% (active). In addition, the inhibition is 29% in test [2] and -2% in test [3]. Further, the outcome in test [5], in test [6], in test [7] and in test [8] was inactive.

Consider `CC1(C)N=C(N)N=C(N)N1OCc1cc(Cl)cc2c1OCOC2`, for which the growth inhibition is 64% (active) in test [1] and 95% (active) in test [4]. Also, the inhibition is 65% (active) in test [2] and -1% in test [3]. The result in test [5], in test [6], in test [7] and in test [8] was inactive.

Take `Cc1cnc(-c2ccc(NC(=O)c3coc4ccc(N5C[C@@H](C)N(C)[C@@H](C)C5)cc34)cc2)o1`: the figures for the growth inhibition in test [1] and in test [4] were 39% and 96% (active), respectively. For the same molecule, the figures for the inhibition in test [2] and in test [3] were 18% and 1%, respectively. Further, the result in test [5], in test [6], in test [7] and in test [8] was inactive.

As to `N#Cc1ccc2[nH]cc(C(=O)CCCCCN(Cc3ccccc3)Cc3ccccc3)c2c1`, the growth inhibition in test [1] was 97% (active); in test [4] it was 93% (active). The inhibition was 10% in test [2] and 2% in test [3]. Besides, the outcome in test [5], in test [6], in test [7] and in test [8] was inactive.

Regarding `CN1CCC(C(=O)N(Cc2ccc(-c3ccc(CNCCc4ccccc4)cn3)cc2)C2CCN(Cc3ccccc3)CC2)CC1`, the growth inhibition in test [1] is 99% (active); in test [4], 100% (active). For the same molecule, the inhibition in test [2] was 24%; in test [3], -6%. For the same molecule, the result in test [5], in test [6], in test [7] and in test [8] was inactive.

Turning to `O=C1C2C(C(=O)N1c1ccccc1)[C@H]1S[C@@H]2c2c1ccc1ccccc21` (stereo not given in full), the figures for the growth inhibition in test [1] and in test [4] were 7% and 96% (active), respectively. The inhibition is -5% in test [2] and -1% in test [3]. Moreover, the outcome in test [5], in test [6], in test [7] and in test [8] was inactive.

For `Cc1cc(N[C@@H](CC(C)C)C(=O)Nc2ccccc2)nc(NCc2ccccc2C)n1`, the growth inhibition is 81% (active) in test [1] and 101% (active) in test [4]. Besides, the inhibition in test [2] was 21%; in test [3] it was 4%. Moreover, the outcome in test [5], in test [6], in test [7] and in test [8] was inactive.

For the molecule `Clc1cc(Br)ccc1-c1ccc(CNCC2CCNCC2)o1`, the growth inhibition is 39% in test [1] and 96% (active) in test [4]. The inhibition in test [2] is 100% (active); in test [3], 1%. The result in test [5], in test [6], in test [7] and in test [8] was inactive.

As to `CC(C)(c1ccccc1)c1ccc(O)c(CN2CCOCC2)c1`, the growth inhibition in test [1] is 88% (active); in test [4], 99% (active). Besides, the inhibition in test [2] is -7%; in test [3], 2%. Also, the result in test [5], in test [6], in test [7] and in test [8] was inactive.

`COC1CCC(C(=O)Nc2ccc(-c3cccc(-c4nc5c(C)cccc5[nH]4)c3)cc2)CC1` (stereo not given): the growth inhibition in test [1] was 60% (active); in test [4] it was 97% (active). In addition, the inhibition in test [2] is 89% (active); in test [3], 1%. Further, the outcome in test [5], in test [6], in test [7] and in test [8] was inactive.
